SMILES strings stand for the structures. About 8,600 (12%) of roughly 69,000 compounds showed an effect of 50% or more. The list comes from a sample in which strong results are over-represented; it also holds similar structures and randomly drawn compounds.

The assay deals with Plasmodium berghei. Put plainly: Screen against P. berghei liver stage (PbLuc), transformed with Luciferase, at 10uM. The class given is functional, HepG2. Conditions: tested at 10 uM.
On to `COc1ccnc(N2CCN(C(=O)Cc3csc(C)n3)CC2)n1`, for which the INHIBITION came out at -55.4%. On to `O=C(c1cc2cc(I)ccc2[nH]1)N1CCC(Nc2cccnn2)CC1`, for which the INHIBITION is listed as 9.54%. On to `CC(C)c1nn(C)c(Cl)c1CNCc1ccc(N(C)C)nc1`, for which the INHIBITION is recorded as 18.85%. Then `CN1CC(=O)N(C2CCNCC2)Cc2c(NCC(C)(C)C)ncnc21`, with 47.4%. Then `CCC(NCCn1cccn1)C(=O)Nc1cc(C)on1` (configuration not stated), with 36.5%; and `Cn1cccc1C(=O)N1CC[C@@]2(O)CCN(S(C)(=O)=O)C[C@H]2C1`, with 42.1%. Then `CCc1nnc(Nc2cccc(C3CCN(CCO)CC3)n2)s1`, with 55.7%; and `CCNC(=O)CCN1CCC(c2cc(N3CCOCC3)nc(C)n2)CC1`, with 38.5%; and `NC(=O)c1csc(N2CCN(C3CCc4ccccc4C3)CC2)n1` (configuration not stated), with 47.6%. As to `CCn1cnnc1CNC(=O)N1CCN(c2nc(C)c(C)s2)CC1`, the INHIBITION was found to be 60.5%. As for `CC(Cc1ccccc1F)C(=O)Nc1ccc(OCCC(N)=O)cc1` (configuration not stated), the INHIBITION was -8.92%. Then `Cc1nc2ccccc2nc1CN1CCc2c(nc(C3CC3)n2C)C1`, with -12.2%. `COc1ccccc1CN1C[C@@H](F)[C@@H](OCc2nc3ncccc3[nH]2)C1`: the INHIBITION was determined as 50.7%. The same measure for `Cc1nn(C)c2nc(N(Cc3ccccc3)CC3CCCO3)sc12` (configuration not stated): 32.8%; for `N#Cc1cnc2ccccc2c1N1CCN(C(=O)C2CCC2)CC1`: 90.6%; for `COCCN1CCC2(CC1)CN(Cc1cccc(C)n1)C(=O)CO2`: 7.53%. The same measure for `Cc1ccc2c(C(=O)N(C)C)cc(-c3cnn(CCO)c3)nc2c1C`: 31.15%; for `CCC(=O)Nc1ccc2c(c1)CN(C(=O)c1ccco1)CC2`: -46.6%.

With `COc1cnc(C2(O)CCN(C(=O)c3cccnc3)CC2)c(OC)n1`, the INHIBITION was 60.8%. Then `COc1cccc(CC2(CO)CCCN(c3nccs3)C2)c1` (configuration not stated), with 3.46%. For `CN(C)c1nc2c(c(N3CCc4c(c(CO)nn4C)C3)n1)CCNC2`, the INHIBITION was determined as -2.43%. For the compound `COc1ccc(CN2CCOC(CCc3ccnc(N)c3)C2)cc1` (configuration not stated), the INHIBITION was found to be 87.1%. In the case of `CC(C)CC(NC(=O)c1cccc(F)c1F)C(=O)Nc1cc[nH]n1` (configuration not stated), the INHIBITION amounted to -36.4%. The same measure for `COCCNC(=O)c1cc(S(=O)(=O)N2CCCCCC2)cs1`: 45.6%; for `Cc1ccc(CC(=O)NC(C)C(=O)N2CCS(=O)(=O)CC2)s1` (configuration not stated): 76.2%; for `CC(C)N(C)Cc1ncn2c1CN(S(=O)(=O)c1cccs1)CCC2`: 38.5%. On to `Cn1nnnc1SCC1(O)CCCCC1`, for which the INHIBITION was found to be 1.74%.

For the compound `C=C(C)COc1cccc(C(=O)N2CCC3(CC2)CN(C)CCN3C)c1`, the INHIBITION is 46.1%. The same measure for `CC(=O)N1CCc2c(nc(N(C)C)nc2N(C)CCC2CCCCO2)C1` (configuration not stated): -10.4%. The same measure for `Cc1nn(C)c2c(NCc3ccncc3)nc(C3CC3)nc12`: -6.91%.

Consider `CC1CN(c2ccc(C#N)cn2)CCN1c1ccc2nncn2n1` (configuration not stated), for which the INHIBITION came out at -9.69%.

Turning to `COCCN1CCN(Cc2coc(-c3ccccc3Cl)n2)CC1`, the INHIBITION is 63.8%. In the case of `CC(C)Cc1nc(CN2CCOC(Cn3cccn3)C2)no1` (configuration not stated), the INHIBITION is on record as 28.8%.

Turning to `CC(C)(C)NC(=O)c1ccn(COc2c(Cl)cccc2Cl)n1`, the INHIBITION came to 20.9%.

Turning to `c1cncc(-c2nc3c(c(NCC4(c5ccncc5)CC4)n2)CCC3)c1`, the INHIBITION was determined as -5.38%. Then `Cc1cnn(CCNCC(O)COc2ccc(C#N)cc2)c1` (configuration not stated), with 26.3%; and `Cc1cc(C(=O)N2CC[C@]3(C[C@@H](OCc4ccccn4)CO3)C2)c(C)o1`, with 43.9%.

For `COCc1ccc(C(=O)N2CCOCC2c2ccc(C)o2)cc1` (configuration not stated), the INHIBITION is on record as 1.2%.

`COC(=O)C(NC(=O)C1CCCC1)c1cc(F)ccc1F` (configuration not stated): the INHIBITION came to 29.4%.

With `COc1ccc(CC(=O)NCCCc2nnc3nc(C)cc(C)n23)cc1`, the INHIBITION was 52.7%.

As for `c1ccc(-c2cc(CNCCCC3CCOC3)c3nnnn3c2)cc1` (configuration not stated), the INHIBITION is 74.9%. Then `CCn1nc(C)c2nc(C(C)C)nc(NCCCn3ccnc3)c21`, with -13.085%; and `Cc1cccn2c(CNC(C)CCc3ccc(O)cc3)cnc12` (configuration not stated), with 65.8%; and `O=C(c1nc(Cc2c[nH]c3ccccc23)no1)N1CCCC1`, with 25.2%. In the case of `CCn1cnnc1C1CCN(C(=O)c2cccc(N(C)C)c2)CC1`, the INHIBITION was 39.7%. Then `CCn1nc(C)c(CN(CCOC)C(=O)c2ccc(=O)[nH]n2)c1C`, with -65%; and `Cc1cnc(-c2nc(NC3CC3)ncc2-c2onc(C)c2C)cn1`, with 0.301%; and `CCN(CC(=O)NC)S(=O)(=O)c1cnc2c(c1)c(C)nn2C`, with 12.7%. The same measure for `Cc1ccc(OCCN(C)C(=O)CCCC(N)=O)c(C)c1`: -7.65%.

Regarding `O=C(O)c1c(-c2ccncc2)ncc2c1CCN(Cc1ccco1)C2`, the INHIBITION is reported as 26.5%.

As to `COc1ccccc1N1CCN(C(=O)c2ccoc2)CC1`, the INHIBITION stood at -17.4%. For the compound `O=C(NC[C@H]1OC[C@@H](NC2CCC(F)(F)CC2)[C@@H]1O)Nc1ccccc1`, the INHIBITION is recorded as 25.3%. As for `CSCC(=O)NC1CC(=O)N(CCc2ccccc2)C1` (configuration not stated), the INHIBITION was -17.6%. Then `CC(NC(=O)c1cc(=O)n(C)c(=O)n1C)c1ccccc1-n1cccn1` (configuration not stated), with 0.426%; and `O=C(CCOc1ccc(F)cc1)N1CCCC1Cn1cccn1` (configuration not stated), with 30.6%. Then `COc1ccc2nc(CCNC(=O)c3cc(CC(C)C)no3)[nH]c2c1`, with 55.5%; and `Nc1cccnc1N1CCC(c2ccccc2)CC1`, with 6.29%; and `O=C(c1ccoc1)N1CCC2(C1)CN(c1ncc(F)cn1)C2`, with -0.813%. Then `O=C(CC(F)(F)F)N1C[C@H]2CCN[C@H]2C1`, with 62.3%.

With `CCC(C)Sc1ncc(-c2c(C#N)c(N)nc3c2COCC3)cn1` (configuration not stated), the INHIBITION is reported as 29.9%. Then `COc1ccc(C(=O)N2CCCC(n3nc(C)nc3C)C2)c(OC)c1` (configuration not stated), with 52.3%. The same measure for `CCC1(CO)CCCN(Cc2nccn2Cc2ccccc2)C1` (configuration not stated): -82.2%; for `O=C(NC1CC1)[C@H]1C[C@@H]2CCN(CCc3ccccc3)C[C@H]2O1`: 44.4%; for `CC(C)CC(C)NC1CCN(c2cccc(-c3cscn3)c2)CC1` (configuration not stated): 34.1%. The same measure for `CN(C)C(=O)Cc1ccc(NC(=O)NC2CCCC2)cc1`: -36.6%; for `CNC(=O)NCC(=O)Nc1ccccc1N1CCc2ccccc21`: 30.5%; for `Cn1cccc1C(=O)N1CCCC2(CCCN2Cc2cccnc2)C1` (configuration not stated): 56.9%. For `CS(=O)(=O)N1CCOCC2(CN(Cc3ccco3)CCO2)C1` (configuration not stated), the INHIBITION stood at 3.47%. The same measure for `OC1CCCN(Cc2c(-c3ccco3)[nH]c3ncccc23)C1` (configuration not stated): 35.3%; for `Cc1ccc(C2(O)CCN(C(=O)CCn3c(C)cccc3=O)CC2)nc1`: 28.7%. Then `Cc1nn(C)cc1-c1ccnc(NCCN)n1`, with 59.4%; and `CC(C)(C)c1nnc(CN2CCN(C(=O)N3CCCCC3)CC2)o1`, with 29.5%.

As to `COC1CN(C(=O)C2CC2)CCC(=O)N(C)c2ccccc21` (configuration not stated), the INHIBITION is recorded as 29%. For the compound `Cc1ccc2c(n1)N(CC1CC1)CCN(C(=O)c1ccncc1F)C2`, the INHIBITION was -37.4%. Then `CCOCC(=O)N1CCc2c(ncnc2N2CCOCC2)C1`, with -68.2%.

For the compound `N#Cc1cccc(NC(=O)C2CCCN2c2nccs2)c1` (configuration not stated), the INHIBITION turned out to be 17.865%. Then `Cc1nc(N(C)C)nc(C)c1NC(=O)c1ccccc1F`, with 64.3%; and `Cc1nc(C2(NCC(=O)NCCc3cccs3)CCCC2)no1`, with -81.3%. Then `CN(C)S(=O)(=O)N1CCCCCC1c1cc(-c2ccc(F)cc2)no1` (configuration not stated), with 38.4%.

As to `Cc1ccc(C(=O)CN2C(=O)c3ccccc3CS2(=O)=O)c(C)c1`, the INHIBITION is 65.3%. The same measure for `CNS(=O)(=O)c1ccc(CNC(=O)NCC2CCOC2)cc1` (configuration not stated): 21.9%; for `Cc1cnc(N2C[C@@H]3C[C@H](C(=O)N(C)C)[C@H](C2)O3)nc1`: 17.3%. Then `CC(=O)c1cc(C(=O)N2CCN(C)Cc3ccccc32)n(C)c1`, with -94.3%; and `CN(Cc1nc(-c2ccco2)no1)C1CCCN(c2cccnn2)C1` (configuration not stated), with 20.1%. As to `Cc1cc(N2CCC(Cc3cccnc3)C2)ncn1` (configuration not stated), the INHIBITION is reported as -2.09%.

As to `N#Cc1ccccc1C(=O)N1C[C@@H]2CC[C@H]1CN(c1ncccn1)C2`, the INHIBITION was 12.9%.

With `Cc1nc2c(c(=O)[nH]1)CCN(Cc1ccc3c(c1)CCCN3C)C2`, the INHIBITION is given as 31.6%.

Consider `Cc1nc2cc(C(=O)N3CCn4c(nnc4C4CC4)C3)ccc2s1`, for which the INHIBITION turned out to be 10.9%. In the case of `CC(C)c1noc(CCCC(=O)N2CCC(Cc3cccnc3)CC2)n1`, the INHIBITION came to 27.1%. With `COC(C)(C)CC(C)NCc1cn2ccccc2n1` (configuration not stated), the INHIBITION amounted to 8.38%. Then `O=C(CN(CC(O)c1ccc(F)cc1)C1CC1)NC(C1CC1)C1CC1` (configuration not stated), with 45.7%; and `O=C1C[C@H]2[C@@H](CCN2C(=O)c2ccccc2)N1CCN1CCOCC1`, with 30.1%; and `C[C@H](NC(=O)C1CCCC1)c1nc2cc(-c3ccc(F)cc3)ncn2n1`, with 58.1%. Then `COCc1cccc(C(=O)N2CCCC2)c1`, with 1.98%; and `O=C(COc1cccc(Cl)c1)N1CCOCC(O)(CN2CCCC2)C1` (configuration not stated), with -18.9%. On to `CCC(=O)Nc1nnc(CCOc2ccccc2OC)s1`, for which the INHIBITION was -23.8%. Then `CCN(CCn1cccn1)Cc1nc(-c2ccoc2)oc1C`, with -31.9%; and `CCOc1nc2cnccc2n(CC(=O)NCc2ccco2)c1=O`, with 46.7%. The same measure for `CNC(=O)NCC(CO)Cc1cccc(OC(F)(F)F)c1` (configuration not stated): -10.3%; for `COc1ccccc1-c1cccc(C2CCCN(C3CCOCC3)C2)n1` (configuration not stated): 36.95%; for `Cc1oc(C)c(C(=O)NCc2cccnc2N(C)C)c1C`: 50.4%.

`Cc1cc(N2CCC(N(C)C(=O)c3ccc(C#N)cc3)CC2)nc(C)n1`: the INHIBITION was found to be 81.1%. As for `CNC(=O)C1CN(Cc2cc(C)on2)CCN(C(C)=O)C1` (configuration not stated), the INHIBITION was determined as -21.6%.

On to `CCn1cc(Cl)c(C(=O)NCCCN(C)C)n1`, for which the INHIBITION is reported as 39.1%. The same measure for `CCn1ccnc1CN1CCN(Cc2cc(C#N)ccc2F)CC1`: 35.9%; for `COCCN1CCN(Cc2noc(C3CC3)n2)CC1C` (configuration not stated): 20.1%; for `CNc1cc(-c2ccc(COCCN)cc2)c2cc[nH]c2n1`: -8%.

Values taken from ChEMBL document CHEMBL4513216, “Probing the Open Global Health Chemical Diversity Library for Multistage-Active Starting Points for Next-Generation Antimalarials” (ACS Infect Dis, 2020).
